A549 tox – A549 cytotoxicity, counter-screen for Nrf2 inhibitors. A549 ARE-Fluc cells, CellTiter-Fluor viability, 18-24 h. Potency, µM (doses to about 46 µM), actives largely listed as inhibitors. actives 0.16% (n = 390,000). AID 504648
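A549 ARE_Fluc cells in 5% FBS OPTI-MEM were exposed to compounds in concentration-response for 18-24 h at 37 deg C. Viability was read by CellTiter-Fluor fluorescence (Ex 405/Em 525) after 30 min, before the luciferase read.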
Nrf2 block – inhibitors of Nrf2 signaling; A549 ARE-Fluc reporter, luciferase luminescence, 18-24 h; Potency, µM (highest dose often 46 µM), most hits filed as inhibitors; actives 2.1% (n = 360,000); AID 504444; further: nearly all actives have a fitted effect of over 60% in size
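A549 ARE_Fluc cells, 5000/well, 5% FBS OPTI-MEM; compounds in dose-response, 18-24 h at 37 °C/5% CO2; CellTiter-Fluor viability read (Ex 405/Em 525), then BugLite luciferase luminescence = Nrf2 activity.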
ATXN2 expr inh – inhibitors of ATXN2 expression; HEK-293 ATXN2-luciferase reporter, luminescence, 24 h; Potency, µM (titrated, usually from 57 µM), actives largely listed as inhibitors; actives 0.72% (n = 360,000); AID 1745845; further: nearly all actives have a fitted effect of over 55% in size
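ATXN2-luciferase reporter cells (luciferase flanked by upstream and downstream ATXN2 gene portions) were treated 24 h at 37 °C with compounds at up to 57 uM. SteadyGlo luminescence gave expression; GF-AFC fluorescence gave viability.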
HepG2 viability – counter-screen for TGF-b inhibitors: cytotoxicity in HepG2 cells; HepG2 CAGA-GFP viability, ATP luminescence, 18 h; Potency, µM (highest dose often 46.1 µM), actives largely listed as cytotoxic; actives 0.76% (n = 410,000); AID 588856
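HepG2 CAGA-GFP cells (1000/well, DMEM with 1% FBS) received compound, then TGF-beta at 500 pg/mL final, and were incubated 18 hours at 37 degrees C. Viability was read by CellTiter-Glo luminescence. Media-only wells were set as complete cell-killing and DMSO as no toxicity.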
TGFb inhibitor – inhibitors of TGF-b signaling; HepG2 CAGA-GFP TGF-b/SMAD3 reporter, GFP fluorescence, 18 h; TGF-beta stimulated, 500 pg/mL final; Potency, µM (series often up to 46.1 µM), usual class: inhibitors; actives 1.2% (n = 410,000); further: nearly all actives have a fitted effect of over 65% in size
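Inhibition was scored as loss of TGF-beta-induced (500 pg/mL final, 18 hours, 37 degrees C) GFP in HEPG2 cells carrying a CAGA-GFP reporter, in DMEM with 1% FBS. Well GFP was summed per cell; Activity was normalised to unstimulated and stimulated DMSO wells, then concentration-response fitting.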
S2 tox – viability counter-screen for ATXN expression inhibitors; S2 cells (HEK-293 line with an ATXN2-luciferase reporter) viability, CellTiter-Fluor protease fluorescence, 24 h; Potency, µM (top dose mostly 56.7 µM), most hits filed as cytotoxic; actives 0.49% (n = 400,000); AID 651635; further: nearly all actives have a fitted effect of over 40% in size
Numbers stand for hits; . = inactive; ? = inconclusive; / = not tested or not shown; ! = a repeat was not active; [ ] = dose if it differs, or a comment. Shown are actives, neighbours in structure and some others; about 3.8% of the full set was active somewhere. The call rests on the fitted dose curve; in most records, active means well fitted curve in the direction sought with a large enough effect; inconclusive means small, poorly fitted or top-dose-only effect, or another doubt; inactive means no such curve, though single readings can be large; an effect the other way counts as inactive or inconclusive.

SMILES	A549 tox	Nrf2 block	ATXN2 expr inh	HepG2 viability	TGFb inhibitor	S2 tox
CC(=O)N1CCc2cc(S(=O)(=O)N3CCOCC3)ccc21	.	.	.	.	.	.
COc1ccc(CN(CC2CCC(C(=O)O)CC2)C(=S)Nc2cc(C)ccc2C)cc1 (stereo not drawn)	.	?	.	.	.	.
C=CCOc1ccc(C[C@H](N)C(=O)NC[C@H]2O[C@@H](n3cnc4c(N)ncnc43)[C@H](O)[C@@H]2O)cc1	.	.	.	.	.	.
CC(C)=CCC/C(C)=C/CC/C(C)=C/C(=O)OCC(=O)[C@@]1(O)CC[C@H]2[C@@H]3CCC4=CC(=O)C=C[C@]4(C)[C@H]3[C@@H](O)C[C@@]21C	/	/	.	/	/	.
COc1ccccc1-c1ccc2c(c1)C(C)(Cc1cc(Cl)ccc1C(F)(F)F)C(=O)N2 (stereo not drawn)	/	/	?	.	18µM	.
COc1ccccc1-c1c(-c2ccc(OCC(=O)NN)cc2O)n[nH]c1C(F)(F)F	.	.	.	.	.	.
O=C(NCCn1cc(SCc2ccc(F)cc2)c2ccccc21)c1cccs1	.	?	?	.	11µM	?
S=C(NCCN1CCOCC1)N/N=C/c1cccs1	?	.	/	8.91µM	4.47µM	5.01µM
COc1ccc(NC(=O)CSc2nc(-c3cccc(C)c3)[nH]c2-c2ccccc2)cc1OC	?	23µM	?	.	11µM	?
OCCN1CCN(C(c2ccccc2Cl)c2sc3nc(-c4ccco4)nn3c2O)CC1 (stereo not drawn)	.	/	.	.	.	.
Cc1cccc(NC(=O)c2ccc(CNS(=O)(=O)c3ccc4c(c3)C(C)(C)C(=O)N4C)cc2)c1	.	20.6µM	/	.	.	/
Cc1ccc(NC(=O)Cc2nc(-c3c[nH]c(C(=O)N4CCCC4)c3)cs2)c(C)c1	.	21µM	/	.	.	/
Cc1ccc(-c2nc(NC(=O)CSc3nnc4scc(-c5ccccc5)n34)ns2)cc1	?	21µM	.	.	.	.
Cc1ccc(C2CC(=O)Nc3cc4c(cc32)OCCO4)cc1 (stereo not drawn)	.	?	.	.	.	/
CCCc1nccn1S(=O)(=O)c1cc(OC)ccc1OC	.	?	.	.	?	.
C/C(CCc1ccc2c(c1)OCO2)=N\NC(=S)NC(C)C	.	.	7.9µM	.	?	7.1µM
CCc1nc2c(OCCC3CCCCC3)cccn2c1N(C=O)Cc1ccc(OC)cc1	/	/	?	20µM	?	.
COc1cccc(C(=O)COc2cccc(NC(=O)c3cccc([N+](=O)[O-])c3)c2)c1	.	18.4µM	?	.	.	?
Cc1ccc(NC2=C(N3CCCCC3)C(=O)c3ccccc3C2=O)cc1	.	.	?	.	?	?
COc1ccc(NC(=O)CN(C)C(=O)c2cccc(NS(=O)(=O)c3ccc(Br)cc3)c2)cc1	.	?	.	.	.	?
O=C(O)C1=C[C@@H](c2ccc(Br)cc2)C[C@@H](OCc2ccc(CO)cc2)O1	.	.	.	.	.	.
CCCS(=O)c1ccc2nc(NC(=O)OC)[nH]c2c1 (stereo not drawn)	/	/	.	/	/	.
CCc1ccc(S(=O)(=O)ON2C(=O)c3ccccc3C2=O)cc1	.	.	29.9µM	.	?	/
CCCCOc1ccc(C(=O)Nc2ccncc2)cc1	.	9.2µM	.	.	.	.
Cn1cc([N+](=O)[O-])c(C(=O)Nc2cc(Oc3cccnc3)cc([N+](=O)[O-])c2)n1	.	?	.	.	13µM	?
SMILES	A549 tox	Nrf2 block	ATXN2 expr inh	HepG2 viability	TGFb inhibitor	S2 tox
C/C=C(\C)C(=O)NCCN1C2=NC[C@@H](C)N2C[C@@H]1Cc1ccc(OC)cc1	.	.	.	.	.	.
CCN(CC)S(=O)(=O)c1ccc(C)c(NC(=S)Nc2cccc(S(=O)(=O)N3CCCCCC3)c2)c1	.	23µM	.	.	?	?
Cc1cc([N+](=O)[O-])ccc1NCc1cccc2ccccc12	?	15µM	.	.	.	.
Cc1ccccc1NC(=O)COC(=O)c1cccc(S(=O)(=O)N2CCCCC2)c1	.	?	.	.	.	.
Cc1cccc(C)c1OCc1cc(=O)n2c(-c3ccccc3)csc2n1	.	?	.	.	10µM	.
CCCCC(=O)NC(=S)Nc1cccc(Cl)c1N1CCCCC1	.	.	.	.	?	.
c1ccc(N2CCN(c3ncnc4c3oc3ccccc34)CC2)cc1	.	.	?	.	.	?
Cc1ccc(NC(=O)c2cc(NC(=O)CCC(=O)O)ccc2N2CCCCC2)cc1	.	.	.	.	.	.
Cc1ccc(NC(=O)Cn2cc(C(F)(F)F)cc(Cl)c2=O)cc1S(=O)(=O)N1CCCCC1	.	23µM	.	.	?	?
Cc1cc(C)n(CCOc2ccc(Br)cc2)n1	.	.	.	.	.	.
Cc1cc(C)cc(Nc2cc(C(=O)NCCCN(Cc3ccccc3)C(C)C)c3ccccc3n2)c1	?	/	14µM	.	.	13µM
CNC(=S)N/N=C/c1ccc(-c2cccc(C(=O)O)c2)o1	.	.	.	11µM	.	.
FC(F)Oc1ccc(NC(=S)NCc2ccccc2)cc1Cl	?	23µM	?	.	?	.
CCCOc1ccc2c(c1)C(=NN=C(N)N)c1cc(OCCC)ccc1-2	.	.	20µM	.	?	25µM
CC(=O)c1c(C)[nH]c(C(=O)OCC(=O)Nc2ccc(Cl)cc2[N+](=O)[O-])c1C	.	21µM	.	.	.	.
NC1=NC[C@H](Cc2ccc(O)cc2)N1CCCCC1CCCCC1	.	?	?	.	?	?
CCn1c2ccccc2c2cc(NC(=O)CSc3nnc(C4CC4)n3Cc3ccco3)ccc21	.	18µM	.	.	.	.
Cc1nn(-c2ccccc2)c(C)c1/C=N/NC(=O)c1cc(-c2ccc(Cl)s2)[nH]n1	.	10µM	.	.	.	.
C/C=C(\C)C(=O)NCCN1C2=NC[C@H](Cc3ccccc3)N2C[C@@H]1Cc1ccc(OC)cc1	.	.	.	.	.	.
COc1cccc(CN2CCC2(C)C(=O)Nc2cccc3cccnc23)c1OC (stereo not drawn)	/	/	2.5µM	.	11µM	?
Cc1ccc(NS(=O)(=O)c2cc3c(cc2/C=C/c2ccccc2)NC(=O)CO3)cc1C	.	.	/	/	/	/
O=C(COc1ccc(NC(=O)c2cccs2)cc1)c1ccc(F)cc1	.	16µM	.	.	.	.
CCCc1cc(=O)[nH]c(SCC(=O)Nc2cc(S(=O)(=O)N3CCCCC3)ccc2C)n1	.	?	.	16µM	?	.
Cc1cc(C)cc(Nc2nc(-c3ccc(S(=O)(=O)N4CCCC4)cc3)cs2)c1	.	?	?	.	.	.
Nc1c(N(CCC2=CCCCC2)C(=O)COc2ccc(F)cc2)c(=O)[nH]c(=O)n1Cc1ccccc1	?	?	?	8.91µM	7.94µM	/
CCc1cnc2c(c1SCc1c(F)cccc1Cl)c(=O)n(C)c(=O)n2C	.	/	.	.	.	.
Clc1ccc(-c2csc(=Nc3cccnc3)n2CCCn2ccnc2)cc1Cl	.	?	.	.	?	.
CCCC1=Nc2cc(C(=O)N3CCCC3)ccc2Sc2ccc(C)cc21	.	.	.	.	.	.
